Hit rate of the full screen: of about 5,500 compounds, about 2,000 (36%) were called active. About 18% were inconclusive and are not listed. No stated cut-off is given here; in the data, active means normalized growth mostly below about 0.91 (no sharp cut-off); inconclusive means no clear call, values can overlap the other calls; inactive means mostly above about 0.92. The list shows a part of the results.
Test: chemical genetic growth profiling, strain panel (AID 1159580);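 further: tested at 20 µM; growth read once vehicle control cultures reached saturation at 30 °C; 1 = growth at the plate median or of vehicle wells; lower values mean less growth of the strain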
Conditions: growth OD
[1] = S. cerevisiae deletion strains, locus YAL013W, strain DEP1, active compounds read low
[2] = S. cerevisiae deletion strains, locus YBR229C, strain ROT2, active compounds read low
[3] = S. cerevisiae deletion strains, locus YCL061C, strain MRC1, active compounds read low
[4] = S. cerevisiae deletion strains, locus YDL101C, strain DUN1, active compounds read low
[5] = S. cerevisiae deletion strains, locus YDR150W, strain NUM1, active compounds read low
[6] = S. cerevisiae deletion strains, locus YEL061C, strain CIN8, active compounds read low
[7] = S. cerevisiae deletion strains, locus YGR078C, strain PAC10, active compounds read low
[8] = S. cerevisiae deletion strains, locus YHR030C, strain SLT2, active compounds read low
[9] = S. cerevisiae deletion strains, locus YHR087W, strain rtc3, active compounds read low
[10] = S. cerevisiae deletion strains, locus YJL187C, strain SWE1, active compounds read low
[11] = S. cerevisiae deletion strains, locus YJR043C, strain POL32, active compounds read low
[12] = S. cerevisiae deletion strains, locus YJR075W, strain HOC1, active compounds read low
[13] = S. cerevisiae deletion strains, locus YLR039C, strain RIC1, active compounds read low
[14] = S. cerevisiae deletion strains, locus YLR058C, strain SHM2 (second series), active compounds read low
[15] = S. cerevisiae deletion strains, locus YLR085C, strain ARP6, active compounds read low
[16] = S. cerevisiae deletion strains, locus YLR262C, strain YPT6, active compounds read low
[17] = S. cerevisiae deletion strains, locus YML094W, strain GIM5, active compounds read low
[18] = S. cerevisiae deletion strains, locus YMR219W, strain ESC1, active compounds read low
[19] = S. cerevisiae deletion strains, locus YMR263W, strain SAP30, active compounds read low
[20] = S. cerevisiae deletion strains, locus YNL128W, strain TEP1, active compounds read low
[21] = S. cerevisiae deletion strains, locus YNL153C, strain GIM3, active compounds read low
[22] = S. cerevisiae deletion strains, locus YNL298W, strain CLA4 (second series), active compounds read low
[23] = S. cerevisiae deletion strains, locus YNL322C, strain KRE1, active compounds read low
[24] = S. cerevisiae deletion strains, locus YNR030W, strain Alg12, active compounds read low
[25] = S. cerevisiae deletion strains, locus YOL006C, strain TOP1, active compounds read low
[26] = S. cerevisiae deletion strains, locus YPL055C, strain LGE1, active compounds read low
[27] = S. cerevisiae deletion strains, locus YPL241C, strain CIN2, active compounds read low
[28] = S. cerevisiae deletion strains, locus YPR135W, strain CTF4, active compounds read low
[29] = S. cerevisiae strains, strain wild type, active compounds read low

Measured: normalized growth

CCOC(=O)Cn1c(=O)c(C#N)cn(C(C)C)c1=O
inactive: [1] 1.01 | [2] 1.01 | [3] 0.993 | [4] 1.02 | S. cerevisiae deletion strains, locus YDL134C, strain PPH21, active compounds read low 1.01 | [5] 1.02 | [6] 0.988 | [7] 1.01 | [8] 1.03 | [9] 1 | [10] 1 | [11] 0.998 | [12] 1.02 | [13] 1.02 | [14] 1.01 | [15] 0.976 | [16] 1.01 | [17] 1 | [18] 1.01 | [19] 1 | [20] 0.98 | [21] 1 | [22] 1.04 | [23] 1.01 | [24] 1.02 | [25] 1.03 | [26] 0.984 | [27] 1.02 | [28] 1.02 | [29] 1.01

CCCn1c(=O)c(C#N)cn(-c2ccc(Cl)cc2)c1=O
inactive: [1] 1.01 | [2] 0.986 | [3] 1.01 | [4] 0.991 | [5] 1.02 | [6] 0.97 | [7] 0.996 | S. cerevisiae deletion strains, locus YGR229C, strain SMI1, active compounds read low 0.997 | [8] 0.937 | [9] 0.977 | [11] 1.02 | [12] 1.01 | [14] 0.986 | [15] 0.893 | [16] 0.821 | [17] 0.963 | [18] 0.99 | [19] 1 | [21] 1 | [22] 0.961 | [23] 0.979 | [24] 0.99 | [25] 0.924 | [26] 1.04 | [27] 0.982 | [28] 1.03
active: [10] 0.93 | [13] 0.759

CC(C)n1cc(C#N)c(=O)n(Cc2ccccc2)c1=O
inactive: [1] 0.992 | [2] 0.994 | [3] 0.991 | [4] 1.02 | [5] 0.923 | [6] 1 | [7] 0.991 | [8] 0.983 | [9] 0.989 | [10] 0.977 | [12] 0.999 | [13] 1.01 | [14] 1 | [15] 0.999 | [16] 1.04 | [17] 0.988 | [18] 1 | [19] 0.967 | [20] 0.994 | [21] 0.984 | [22] 1.05 | [23] 0.996 | [24] 1.01 | [26] 0.979 | [27] 1 | [28] 0.994 | [29] 1.01
